TRAIL sens C8: sensitizes caspase-8 expressing cells to TRAIL; NB7+C8 cells + TRAIL, ATPlite viability luminescence; inhibition (viability loss, TRAIL sensitization), % at 10 µM; 360,000 tested, 1% active;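 active = compounds causing at least 50% loss of cell viability in the single-dose screen, relative to plate controls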
SENP7 inh: SENP7 protease inhibition. Q9BQF6. AID 434973. 330,000 tested, 1.5% active. recombinant SENP7, Z-RLRGG-aminoluciferin luminescence, 40 min. inhibition, % at 5 µM;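 active = inhibition above about 50% at the single test dose, limit read from the data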;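 also: plate controls were DMSO with enzyme for no effect and no enzyme buffer wells for full effect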
SENP6 block: SENP6 protease inhibition | Recombinant SENP6 catalytic domain, aminoluciferin luminescence | inhibition, % at 10 µM | 330,000 tested, 1.8% active | AID 2599;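 active = inhibition above about 50% at the single tested dose, limit read from the data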;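 also: plate controls were DMSO wells with enzyme for no effect and DMSO wells lacking enzyme for full effect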
PPC-1+TRAIL kill: compounds killing PPC-1 cancer cells with TRAIL present (potentiator screen, no TRAIL-free arm). AID 1443. 220,000 tested, 0.41% active. PPC-1 cells + TRAIL, ATPLite viability luminescence. cell killing (% activity), % at 4 µM or 5 µM;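 active = cell killing above 50% in the first pass at 4 µM, then a duplicate retest at 5 µM averaging 50% or more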;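 also: plate controls were cells with TRAIL plus DMSO for no effect and medium-only wells lacking cells for full effect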
SENP8 block-1: inhibitors of human SENP8 protease; Q96LD8; recombinant SENP8, Nedd8 substrate fluorescence; inhibition, % at 20 µM; 360,000 tested, 0.64% active; in the data active = inhibition mostly above about 40%, no sharp cut-off; inactive = mostly below about 27%
Target sequence (Q96LD8 whole entry, looked up): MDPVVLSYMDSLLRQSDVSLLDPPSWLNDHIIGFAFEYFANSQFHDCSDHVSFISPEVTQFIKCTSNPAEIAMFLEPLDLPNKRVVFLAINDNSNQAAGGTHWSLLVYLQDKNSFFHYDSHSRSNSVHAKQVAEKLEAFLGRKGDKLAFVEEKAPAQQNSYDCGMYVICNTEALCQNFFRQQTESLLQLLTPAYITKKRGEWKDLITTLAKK
SENP8 block-2: inhibitors of human SENP8 protease. Q96LD8. purified SENP8, Z-RLRGG-aminoluciferin cleavage, luminescence. inhibition, % at 10 µM. 330,000 tested, 1.2% active. AID 2540; in the data active = inhibition above about 50%
SENP8 confirm: human SENP8 inhibition, confirmed; shares compounds with SENP7 inh; Recombinant SENP8, Z-RLRGG-aminoluciferin luminescence, 60 min; inhibition, % at 12.5 µM; 6,200 tested, 40% active;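 active = mean inhibition across replicates above about 50%, limit read from the data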
SENP6 conf: confirmation of human SENP6 protease inhibitors; shares compounds with SENP7 inh; recombinant SENP6, Z-RLRGG-aminoluciferin luminescence; inhibition, % at 12.5 µM; 6,200 tested, 58% active
SENP7 conf: confirmation of human SENP7 protease inhibitors | AID 488917 | 6,200 tested, 69% active | shares compounds with SENP7 inh | recombinant SENP7, Z-RLRGG-aminoluciferin luminescence, 40 min | inhibition, % at 12.5 µM
Casp3 select: caspase-3 inhibition (SENP selectivity assay) | shares compounds with SENP7 inh | purified caspase-3, Z-DEVD-aminoluciferin luminescence, 60 min | inhibition, % at 12.5 µM | 6,200 tested, 60% active | AID 488918;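 active = mean inhibition above about 50%, limit read from the data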;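 also: plate controls were enzyme with DMSO for no effect and wells without caspase-3 for full effect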
Target sequence (P42574 28-227 limits assumed): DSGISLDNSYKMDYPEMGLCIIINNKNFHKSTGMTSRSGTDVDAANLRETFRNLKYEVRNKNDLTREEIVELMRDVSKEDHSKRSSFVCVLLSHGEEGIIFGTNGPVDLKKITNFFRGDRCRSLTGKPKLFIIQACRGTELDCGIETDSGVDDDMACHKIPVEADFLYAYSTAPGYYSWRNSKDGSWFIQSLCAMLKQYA
Luc interf: counter-screen for SENP inhibitors: luminescence interference; shares compounds with SENP7 inh; Pre-incubated SENP8/Z-RLRGG-aminoluciferin, luciferase luminescence interference; inhibition, % at 12.5 µM; 6,200 tested, 39% active; AID 488919;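 active = mean inhibition above about 50% when retested at one dose, limit read from the data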;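 also: plate controls were DMSO wells with completed reaction for no effect and substrate without enzyme for full effect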
Active calls of the source: *. Sampled rows, rich in hits. Any-hit rate of the full collection: about 3%.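 The calls were made as follows, unless noted: active = mean inhibition above about 50% in the one-dose retest (limit read from the data); inactive = the rest.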

Screening COc1ccc(C(=O)O/N=C(/c2ccccc2)c2ccncc2)cc1 returned TRAIL sens C8 -10.7, SENP7 inh -1.4, SENP6 block -5.2, PPC-1+TRAIL kill 14.9, SENP8 block-1 11.6 and SENP8 block-2 -8.4.
For CC1=NN(C(N)=S)C(=O)C1N=Nc1ccc(Br)cc1 (stereo not drawn) the results were TRAIL sens C8 5.7, SENP7 inh 74.1*, SENP6 block 96.3*, SENP8 block-1 35.7, SENP8 block-2 92.2*, SENP8 confirm 25.9, SENP6 conf 40.4, SENP7 conf 27.4, Casp3 select 40.0 and Luc interf 23.3.
For CCn1c(CNc2ccc(OC)cc2)nnc1SCC(=O)N1CCCc2ccccc21 the results were TRAIL sens C8 7.5, SENP7 inh 0.1, SENP6 block -11.7, PPC-1+TRAIL kill -16.0, SENP8 block-1 33.5 and SENP8 block-2 -7.6.
`Cc1csc(NC(=O)c2sccc2C)n1` gave TRAIL sens C8 10.8, SENP7 inh 96.1*, SENP6 block 95.5*, SENP8 block-1 -10.7, SENP8 block-2 91.4*, SENP8 confirm 94.6*, SENP6 conf 95.1*, SENP7 conf 101.2*, Casp3 select 97.5* and Luc interf 94.3*.
Screening COc1ccc(-c2csc(NC(=O)c3ccccc3F)c2C(=O)O)cc1 returned TRAIL sens C8 15.0, SENP7 inh 18.1, SENP6 block 67.7*, SENP8 block-1 -43.3, SENP8 block-2 60.4*, SENP8 confirm 13.9, SENP6 conf 73.1*, SENP7 conf 89.6*, Casp3 select 74.8* and Luc interf 75.5*.
Cc1ccoc1C(=O)Nc1ccc2ccccc2c1 was read as TRAIL sens C8 53.5*, SENP7 inh 99.5*, SENP6 block 97.4*, SENP8 block-1 -1.8, SENP8 block-2 96.3*, SENP8 confirm 95.8*, SENP6 conf 98.2*, SENP7 conf 102.3*, Casp3 select 95.6* and Luc interf 91.5*.
Screening O=C(CSc1nc2nn(-c3ccccc3)c(=O)c-2c2n1CCCCC2)Nc1ccc(OC(F)F)cc1 returned TRAIL sens C8 -4.3, SENP7 inh -3.0, SENP6 block -26.5, SENP8 block-1 6.4 and SENP8 block-2 -15.4.
Screening Fc1ccc(-n2nnc(-c3cccnc3Cl)n2)cc1 returned TRAIL sens C8 42.2, SENP7 inh 80.8*, SENP6 block 74.3*, PPC-1+TRAIL kill 34.8, SENP8 block-1 13.2, SENP8 block-2 72.0*, SENP8 confirm 73.3*, SENP6 conf 74.6*, SENP7 conf 92.1*, Casp3 select 83.8* and Luc interf 74.3*.
O=C(O)c1ccc2nc(-c3ccccc3)sc2c1 was read as TRAIL sens C8 18.2, SENP7 inh 100.0*, SENP6 block 97.8*, PPC-1+TRAIL kill 21.8, SENP8 block-1 -7.6, SENP8 block-2 94.2*, SENP8 confirm 98.3*, SENP6 conf 99.2*, SENP7 conf 101.8*, Casp3 select 96.4* and Luc interf 97.7*.
For CN(C(=S)Nc1ccccc1)c1ccccc1 the results were TRAIL sens C8 -3.5, SENP7 inh -0.2, SENP6 block -9.7, PPC-1+TRAIL kill 18.5, SENP8 block-1 23.8 and SENP8 block-2 -3.7.
O=C(Nc1nnc(SCc2ccccc2)s1)c1cccc([N+](=O)[O-])c1 was read as TRAIL sens C8 4.9, SENP7 inh 21.8, SENP6 block 84.2*, PPC-1+TRAIL kill 16.2, SENP8 block-1 16.1, SENP8 block-2 70.5*, SENP8 confirm 68.5*, SENP6 conf 66.5*, SENP7 conf 83.0*, Casp3 select 53.4* and Luc interf 43.8.

Bioassay records deposited in PubChem BioAssay by Sanford-Burnham Center for Chemical Genomics.
